According to PubChem BioAssay (Tox21):
Results filed as inconclusive are left out. Values without a mark were called inactive. Calls of active or inactive are those of the source. Calls follow the shape of the full dose curve.

Target: D(2) dopamine receptor (Homo sapiens) (UniProt P14416)
Experiment: Dopamine D2 receptor (DRD2) small molecule agonists, cell-based qHTS assay (AID 1963594); also: nearly all actives have a fitted effect of over 35% in size
Conditions: HEK293-DRD2 cAMP HTRF, agonist mode, 30 min; series mostly up to 92.4 µM; activation: at the top concentration
Excerpt: National Center for Advancing Translational Sciences [NCATS]
Division of Preclinical Innovation [DPI]
U.S. Environmental Protection Agency [EPA]
National Institutes of Environmental Health Sciences [NIEHS]
National Toxicology Program [NTP]
U.S. Food and Drug Administration [FDA]
DRD2 is the D2 subtype of the dopamine receptor, which is coupled to Gi subtype of G protein-coupled receptor. This G protein-coupled receptor inhibits adenylyl cyclase activity. The DRD2-HEK293 cell line stably expressing D2 dopamine receptor can be used for screening agonists and antagonists of interactions between D2 and its ligands. The Hek293-DRD2 cAMP assay is based on HTRF technology. It measures changes of cAMP accumulation in response to Gi coupled GPCR activation or inhibition.
Tox21 Assay Protocol Summary:
DRD2-Hek293 cells were dispensed at 600 cells/3uL/well in 1536-well white plates using a Multidrop Dispenser. After the assay plates were incubated at a 37 C/5% CO2 incubator for 24 h, 1 uL of Ro20-1724 at final concentration of 0.1 mM was transferred to the assay plate by a Flying Reagent Dispenser. Following Ro20-1724 addition, 23 nL of compound dissolved in DMSO, positive controls or DMSO only was added to the assay plates via Wako pintool station. The assay plates were incubated at room temperature for 10 min. Next, 1 uL of NKH477 at 200nM was added into the plates. After the assay plates were incubated at room temperature for an additional 30 min, 2.5 ul/well of cAMP-d2 and 2.5 ul/well of anti-cAMP-cryptate were added respectively into the assay plates using a Flying Reagent Dispenser. The plates were incubated at room temperature for 1 h. The fluorescence intensity in the plates was measured at 340 nm excitation and 665 & 620 nm emission by an Envision plate reader.
% is scaled to controls: 0 for no effect and ±100 for the full control effect.

D(2) dopamine receptor (Homo sapiens), sequence (P14416 whole entry, looked up): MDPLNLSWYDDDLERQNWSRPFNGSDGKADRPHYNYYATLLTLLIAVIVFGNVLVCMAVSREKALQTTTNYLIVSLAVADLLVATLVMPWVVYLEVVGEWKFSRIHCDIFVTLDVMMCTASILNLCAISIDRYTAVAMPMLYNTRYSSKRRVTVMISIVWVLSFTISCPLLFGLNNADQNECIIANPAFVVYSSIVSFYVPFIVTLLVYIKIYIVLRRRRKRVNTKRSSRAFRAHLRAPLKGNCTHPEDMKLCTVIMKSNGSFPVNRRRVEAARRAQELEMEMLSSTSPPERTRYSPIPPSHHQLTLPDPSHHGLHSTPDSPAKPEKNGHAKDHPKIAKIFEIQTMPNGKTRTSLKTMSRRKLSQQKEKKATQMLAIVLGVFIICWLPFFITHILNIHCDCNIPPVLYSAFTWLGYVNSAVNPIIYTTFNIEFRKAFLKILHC

Row | Structure (SMILES) | activation | Potency
1 | Sc1nc(S)nc(S)n1 | -9.04% [at 42.5 µM] | –
2 | CCCCCCCOC(=O)c1ccc(O)cc1 | – | inactive
3 | CCCCCC(C)OC(=O)COc1ccc(Cl)c2cccnc12 (stereo not given) | 3.28% | –
4 | C[C@@H](O)[C@H]1C(=O)N2C(C(=O)O)=C(S[C@@H]3CN[C@H](CNS(N)(=O)=O)C3)[C@H](C)[C@H]12 | -8.55% [at 42.5 µM] | –
5 | O=S(=O)(O)c1cc(O)ccc1O | 0% | –
6 | C=CCN(CC=C)CC=C | -12.6% | –
7 | CCN(Cc1ccccc1)c1ccccc1 | -4.4% | –
8 | COC(C)(C)CC(C)=O | -6.39% | –
9 | C=C1C(C)(C)[C@@]2(Cl)C(Cl)[C@]1(Cl)C(Cl)(Cl)C2(Cl)Cl (stereo not given in full) | -7.54% | –
10 | CCOc1ccc2nc(S(N)(=O)=O)sc2c1 | 7.52% [at 42.5 µM] | –
11 | CC(=O)SCc1ccco1 | 2.63% | –
12 | CCCOC(OCCC)OCCC | 1.81% | –
13 | CCC1(c2cnc[nH]2)Cc2ccccc2C1 | 14.4% [at 42.5 µM] | –
14 | CNC(C)=O | 9.75% | –
15 | CN1CCCN=C1/C=C/c1cccs1 | 3.99% [at 42.5 µM] | –
16 | NNc1nc(-c2ccc(N)cc2)cs1 | 1.97% | –
17 | Cc1nn(C)c(Oc2ccccc2)c1/C=N/OCc1ccc(C(=O)OC(C)(C)C)cc1 | -18.9% | –
18 | Cc1cc(O)c(Cl)c(C)c1Cl | -23% | –
19 | OC(C#CCN1CCCC1)(c1ccccc1)c1ccccc1 | -7.32% [at 42.5 µM] | –
20 | NC(=O)n1c(O)c(C(=O)c2cccs2)c2cc(Cl)ccc21 | 5.95% [at 42.5 µM] | –

Row | Structure (SMILES) | activation | Potency
21 | O[Si](c1ccccc1)(c1ccccc1)c1ccccc1 | -5.03% | –
22 | CCCCCCCOC(=O)CCC | -5.05% | –
23 | CC(=O)/C(C)=C/C1C(C)=CCCC1(C)C (stereo not given) | 2.71% | –
24 | COc1ccc2cc([C@H](C)C(=O)O)ccc2c1 | – | inactive
25 | c1ccc(C(O[C@@H]2CCCN(CCc3ccc4c(c3)OCO4)C2)c2ccccc2)cc1 | 3.75% | –
26 | CCOC(=O)C1=C[C@]2(CC)CCCN3CCc4c(n1c1ccccc41)[C@@H]32 | -5.84% [at 42.5 µM] | –
27 | Cc1c(C(=O)O)cccc1[N+](=O)[O-] | -0.862% | –
28 | CC(=O)OCCC(C)CC(C)(C)C (stereo not given) | -4.92% | –
29 | c1ccc(-c2ccccn2)nc1 | -4.19% | –
30 | CC(C)(COC(=O)c1ccccc1)COC(=O)c1ccccc1 | -18% | –
31 | O=C(OCCOCCOCCOC(=O)c1ccccc1)c1ccccc1 | -11.5% | –
32 | CCCCOC(=O)CCCCC(=O)OCCCC | -7.26% | –
33 | COC(C)=O | -0.307% | –
34 | CC1=CC(=O)CCC1 | -0.404% | –
35 | Fc1ccc(C(c2ccc(F)cc2)N2CCN(C/C=C/c3ccccc3)CC2)cc1 | -15.1% [at 42.5 µM] | –
36 | Cc1nc([N+](=O)[O-])cn1-c1ccc([N+](=O)[O-])cc1 | -1.66% [at 42.5 µM] | –
37 | CCC[Si](OC)(OC)OC | -8.17% | –
38 | CCC(C(=O)NC(=O)NC(C)=O)c1ccccc1 (stereo not given) | -3.29% [at 42.5 µM] | –
39 | CC/C=C\CCCCCO | 1.52% | –
40 | CN(CCCN1c2ccccc2CCc2ccccc21)CC(=O)c1ccc(Cl)cc1 | 0.498% [at 42.5 µM] | –
